Screening results from PubChem.
TGFb SMAD3 inh – TGF-b pathway inhibition; Potency, µM (series often up to 46.1 µM), for inactives: at the top dose activity, negative = inhibition, hits mostly inhibitors; 410,000 compounds, 1.2% hits; HepG2 CAGA-GFP TGF-b/SMAD3 reporter, GFP fluorescence, 18 h; TGF-beta stimulated, 500 pg/mL final; note: % is set by controls: 0 for no effect and ±100 for the full control effect; nearly all actives have a fitted effect of over 65% in size
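HEPG2 CAGA-GFP reporter cells (1000/well, DMEM with 1% FBS) received compounds, then recombinant TGF-beta at 500 pg/mL final for 18 hours at 37 degrees C. Per-cell GFP summed per well was normalised to unstimulated and stimulated DMSO controls before curve fitting.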
TDP1 cell noCPT – qHTS for Inhibitors of human tyrosyl-DNA phosphodiesterase 1 (TDP1): qHTS in cells in absence of CPT; AID 686978, 2013; DT40 Tdp1-/- hTDP1 cells, no CPT, ATP luminescence, 48 h; Potency, µM (titrated, usually from 46.2 µM), without a hit: at the top dose activity change, negative = growth inhibition, usual class: inhibitors; 420,000 compounds, 15% hits; note: % is set by controls: 0 for no effect and ±100 for the full control effect; nearly all actives have a fitted effect of over 55% in size
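Seeded 400 DT40-hTDP1 cells/well (vehicle DMSO, no 20 nM CPT); pinned compounds; ≥48 hr at 37 °C; CellTiter-Glo luminescence as viability measure.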
HepG2 viability – counter-screen for TGF-b inhibitors: cytotoxicity in HepG2 cells; HepG2 CAGA-GFP viability, ATP luminescence, 18 h; Potency, µM (highest dose often 46.1 µM), without a hit: at the highest dose activity change, negative = cytotoxicity, hits mostly cytotoxic; 410,000 compounds, 0.76% hits; AID 588856
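CellTiter-Glo luminescence gave cytotoxicity after 18 hours at 37 degrees C. The cells were HepG2 CAGA-GFP in 1% FBS DMEM, stimulated with 500 pg/mL TGF-beta after compound addition. %Activity was normalised to no-cell wells (complete cell-killing) and DMSO (no toxicity), and curves were fitted and classified.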
S2 tox – cell viability loss in ATXN counter-screen; Potency, µM (series often up to 56.7 µM), most hits filed as cytotoxic; 400,000 compounds, 0.49% hits; AID 651635; S2 cells (HEK-293 line with an ATXN2-luciferase reporter) viability, CellTiter-Fluor protease fluorescence, 24 h; note: nearly all actives have a fitted effect of over 40% in size
ATXN2 expr inh – reduces ATXN2 reporter expression in HEK-293 cells; HEK-293 ATXN2-luciferase reporter, luminescence, 24 h; Potency, µM (series often up to 57 µM), without a hit: top-dose activity change, negative = inhibition, usual class: inhibitors; 360,000 compounds, 0.72% hits; note: % is set by controls: 0 for no effect and ±100 for the full control effect; nearly all actives have a fitted effect of over 55% in size
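qHTS (up to 57 uM final) was run with 24 h compound exposure of reporter cells at 37 °C. Each well was multiplexed: SteadyGlo luminescence measured ATXN2-luciferase expression after a fluorogenic Gly-Phe-AFC viability readout (25 uM final).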
DT40 TDP1 CPT – DT40-hTDP1 cell growth loss with CPT; AID 686979; Potency, µM (titrated, usually from 46.2 µM), inactives show at the highest dose activity change, negative = growth inhibition, usual class: inhibitors; 420,000 compounds, 12% hits; chicken DT40 Tdp1-/-;hTDP1 cells + 20 nM CPT, ATP luminescence, 48 h; note: % is set by controls: 0 for no effect and ±100 for the full control effect; nearly all actives have a fitted effect of over 55% in size
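Chicken DT40 Tdp1-/- cells stably complemented with human TDP1 were seeded at 400 cells/well in medium containing 20 nM camptothecin, exposed to pin-transferred compounds, and grown at 37 °C for at least 48 hr. Viability was read as ATP luminescence.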
Starred values were filed as active, the others as inactive; i = inactive; ? = inconclusive; . = no result given; ! = not confirmed by another sample; [ ] = remark or other dose. Sampled rows, rich in hits. Any-hit rate of the full collection: about 17%. Calls come from the whole dose curve; as a rule, active = well fitted curve in the direction sought with a large enough effect; inconclusive = small, poorly fitted or top-dose-only effect, or another doubt; inactive = no such curve, though single readings can be large; an effect the other way counts as inactive or inconclusive. Potency is the fitted concentration of half-maximal effect.

SMILES	TGFb SMAD3 inh	TDP1 cell noCPT	HepG2 viability	S2 tox	ATXN2 expr inh	DT40 TDP1 CPT
CCOc1ccccc1N(C)C(=O)c1cc(S(=O)(=O)NCc2ccc(C)cc2)ccc1F	?	21µM*	-15%	?	?	18µM*
O=C(CSc1nc2c(c(C(F)(F)F)n1)CCc1ccccc1-2)NCc1ccccc1	-1%	26µM*	6%	i	-10%	?
CCN(CC)S(=O)(=O)c1ccc2c(c1)N(CC(=O)Nc1c(C)cccc1C)C(=O)CO2	.	-3%	-6%	.	.	2%
Cc1ccc(C(=O)Nc2ccc(N3CCOCC3)c3nonc23)cc1[N+](=O)[O-]	-1%	?	-3%	?	-23%	?
Cc1nc(N)[nH]c(=O)c1CCCNc1ccc(CCCCC2(CCl)OCCO2)cc1	1%	?	-7%	i	-19%	18µM*
Cn1c(SCc2ccc(Cl)cc2)nnc1-c1ccc2nonc2c1	2%	?	12%	i	.	-27%
CC(NC(=O)c1ccc(NC(=O)c2nsc3ccccc23)cc1)c1ccccc1 (stereo unspecified)	6%	?	-18%	i	44%	?
Cc1ccc(NC(=O)c2ccncc2)cc1[N+](=O)[O-]	-4%	-28%	2%	?	4%	-4%
CC(C)(O)C(=O)N=Nc1c(O)[nH]c2ccccc12	0%	-3%	-14%	i	14%	0%
CCOc1ccc2nc(SCCNS(=O)(=O)c3ccccc3)sc2c1	?	16µM*	-8%	i	-16%	-28%
Cn1c(O)c(C2=c3ccccc3=NC2=O)[nH]c1=S	?	-23%	-13%	i	-14%	-20%
COc1ccc(CNC(=O)c2nn(C)c3c2CSc2ccccc2-3)cc1	?	?	-17%	.	.	?
Cc1ccc(NC(=O)CSCc2cnn(-c3ccccc3)c2-n2cccc2)c(C)c1	.	16µM*	-30%	.	.	?
Cc1nc2sc3c(c2c2nnc(SCC(=O)NCc4ccco4)n12)CCCC3	2%	?	-4%	i	-7%	-25%
Cc1cccc(NC(=S)N=Nc2c(O)[nH]c3ccccc23)c1	?	4.6µM*	-28%	?	?	3.3µM*
OC[C@@H]1[C@@H](c2ccc(Cl)cc2)C(c2cccc(Cl)c2)=NN1c1ccccc1	11µM*	13µM*	13µM*	.	?	21µM*
O=C(NNC(=O)c1cccc2ccccc12)c1ccc(Cl)cc1	1%	?	-4%	i	26%	2%
C[C@@H]1CCC[C@H](C)N1Cc1nc(Cc2ccccc2Cl)no1	0%	?	-24%	i	-16%	15µM*
CCCCC1=NN2C(=N)CC(=O)N=C2S1	15%	16%	5%	i	6%	0%
O=C1NC[C@H](Cc2ccccc2)N(C[C@H]2CCCN2C[C@H](Cc2ccccc2)N2C[C@H](Cc3ccccc3)N(CC3CCCCC3)C(=O)C2=O)C1=O	?	?	7.1µM*	18µM*	?	21µM*
Cc1[nH]c2ccccc2c1/C=N/NC(=O)c1cc(-c2cccs2)[nH]n1	?	21µM*	-33%	?	.	?
CCc1ccc([C@@H]2CC=C(C(=O)O)[C@H](c3cccc(Cl)c3)N2S(=O)(=O)c2ccc(C)cc2)cc1	?	-25%	-42%	i	-13%	-21%
COc1ccc(C(=O)NNC(=O)c2ccc(F)c(S(=O)(=O)N3CCOCC3)c2)cc1	14%	-16%	2%	i	-5%	-13%
Oc1ccc(CNc2ccccc2F)c2cccnc12	7.1µM*	2.1µM*	-24%	11µM*!	18µM*!	2.1µM*
O=C(CN1C(=O)NC2(CCCCCCC2)C1=O)Nc1cccc(Br)c1	?	21µM*	-20%	i	-30%	16µM*
SMILES	TGFb SMAD3 inh	TDP1 cell noCPT	HepG2 viability	S2 tox	ATXN2 expr inh	DT40 TDP1 CPT
CCS(=O)(=O)c1nnnn1-c1ccccc1S(C)(=O)=O	11µM*	?	-2%	?	-26%	?
Cc1ccn2c(C(=O)CSc3ccccc3)c(C)nc2c1	-19%	8.2µM*	-22%	i	8%	8.2µM*
CC1CCN(S(=O)(=O)c2ccc3nc(NCc4ccc(F)cc4)ccc3c2)CC1	13µM*	13µM*	-20%	?	0%	13µM*
CCCCCCSc1cccc(-c2nc3ccc(Cl)cn3c2NCc2ccccc2)c1	13%	23µM*	-11%	i	7%	21µM*
Nc1nc(-c2ccc(NC(=O)c3ccco3)cc2)cs1	14%	?	-26%	i	16µM*	1%
CCCNC(=O)c1nn2c(C(F)(F)F)cc(-c3ccccc3)nc2c1Br	2%	?	-1%	i	-27%	-22%
S=C1N(c2ccccc2)CN(CCN2CCOCC2)CN1c1ccccc1	-12%	-6%	4%	i	6%	19%
CCc1ccc(CN2CCC(Oc3ccc(C(=O)N4CCCCC4)cc3)CC2)cc1	10%	15µM*	-35%	?	-4%	?
Cc1cc2ccccc2c[n+]1CC(=O)c1ccc(F)cc1	-18%	13µM*	-1%	.	.	?
C/C(=C\c1ccco1)CN1CCOc2ccc(CN3CCC(Oc4cccnc4)CC3)cc2C1	.	-33%	.	?	.	2%[9.04 µM]
COc1cc(CNCCc2ccc(F)cc2)ccc1OCc1ccc(Cl)nc1	?	21µM*	-84%	?	?	18µM*
COc1ccc(-n2c(COc3ccc(Cl)cc3)nnc2SCc2ccc(C#N)cc2)cc1	?	23µM*	-30%	?	-23%	?
